A selection: hits, their analogues and other compounds. The true share with any hit is near 3.2%.
DENV2 CPE: inhibitors of DENV2 cytopathic effect. DENV2-infected cells, cytopathic effect rescue, plate reader. CPE inhibition, % at 9.99 µM. hit rate 1.7% among 350,000. AID 651640; in the data active = CPE inhibition above about 20%, passing the limit was not always enough; inconclusive = no clear call, values can overlap the other calls; tested in BHK-21 cells;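 note: 0% = median of neutral control wells and 100% = median of positive control wells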
rRNA inh HTS: inhibitors of bacterial rRNA selective over humanized ribosomes; hit rate 1.6% among 350,000; AID 720706; E. coli WT GFP vs humanized-ribosome RFP mutants, fluorescence, 24 h; stronger effect = lower value; DMSO median 0, no signal -100; GFP signal change (wild-type ribosome), % (test concentration not listed);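 active = significant combined selectivity score with lowered wild-type GFP, culture density cut under 30%, mutant RFP and density less affected; inactive = any of these conditions unmet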
ERAP1 HTS inh: ERAP1 (human) enzyme inhibition. inhibition, % at 10.7 µM. AID 652197. Q9NZ08. hit rate 0.15% among 340,000. recombinant ERAP1, Leu-AMC fluorescence, 60 min;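 active = mean replicate inhibition of at least 30%, or all replicates individually reaching that 30% level; inactive = mean below 30% and not every replicate reaching it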;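 note: 0% = neutral control wells and 100% = L-leucinethiol positive control wells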
Target sequence (Q9NZ08 whole entry, looked up): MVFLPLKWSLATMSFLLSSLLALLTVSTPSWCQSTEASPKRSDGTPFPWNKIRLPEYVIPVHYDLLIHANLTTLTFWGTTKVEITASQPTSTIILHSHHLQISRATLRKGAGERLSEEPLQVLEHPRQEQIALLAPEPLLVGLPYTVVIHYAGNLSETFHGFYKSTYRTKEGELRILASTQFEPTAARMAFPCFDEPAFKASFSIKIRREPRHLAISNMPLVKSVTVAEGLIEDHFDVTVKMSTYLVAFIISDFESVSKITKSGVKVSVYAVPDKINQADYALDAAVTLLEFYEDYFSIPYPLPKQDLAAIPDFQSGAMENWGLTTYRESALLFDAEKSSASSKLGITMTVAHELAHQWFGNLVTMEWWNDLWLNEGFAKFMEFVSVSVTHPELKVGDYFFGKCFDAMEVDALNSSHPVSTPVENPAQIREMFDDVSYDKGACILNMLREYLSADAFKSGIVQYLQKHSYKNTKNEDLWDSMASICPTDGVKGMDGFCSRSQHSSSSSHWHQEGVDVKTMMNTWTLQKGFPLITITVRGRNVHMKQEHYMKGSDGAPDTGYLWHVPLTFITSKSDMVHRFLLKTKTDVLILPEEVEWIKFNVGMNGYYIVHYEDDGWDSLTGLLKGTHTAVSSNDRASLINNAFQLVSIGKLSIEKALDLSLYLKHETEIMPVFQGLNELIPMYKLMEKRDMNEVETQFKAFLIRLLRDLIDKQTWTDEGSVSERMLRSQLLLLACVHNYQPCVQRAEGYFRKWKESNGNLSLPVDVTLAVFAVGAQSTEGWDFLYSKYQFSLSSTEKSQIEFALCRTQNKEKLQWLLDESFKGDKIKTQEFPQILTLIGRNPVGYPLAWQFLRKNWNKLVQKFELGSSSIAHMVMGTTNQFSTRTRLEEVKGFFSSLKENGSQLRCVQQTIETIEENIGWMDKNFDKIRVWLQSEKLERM
PGC1a acetyl inh: PGC1a acetylation modulation, inhibitor mode | U2OS PGC1a acetylation, AlphaScreen anti-acetyl-lysine; with virally co-expressed GCN5 acetyltransferase | inhibition, % at 15.6 µM | hit rate 0.17% among 350,000;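 active = every replicate shows inhibition of at least 40%; inconclusive = mean inhibition at least 40% but some replicate below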;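 note: 0% = neutral control wells and 100% = positive control wells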
CaV13 FRET inh: Primary screen for inhibitors of IQ motif and Ca2+-dependent inactivation inhibitor domain binding in CACNA1D, Förster resonance energy transfer in living cells, … | HEK cells, CFP/YFP FRET ICDI-IQ, plate reader, 10 min; percent FRET-ratio fall versus neutral wells | inhibition, % at 12.3 µM | hit rate 0.098% among 340,000;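 active = mean replicate inhibition of at least 30% and at least 1% of replicates passing that level; inconclusive = only one of the two criteria is met; inactive = neither criterion is met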;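 note: 0% = median of the neutral control wells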
GSIS activator: primary screen for activators of insulin secretion dependent on glucose, INS-1E cells, GLuc reporter luminescence. INS-1E GLuc reporter insulin secretion, 2-3 h. activation, % at 16.6 µM. hit rate 0.61% among 370,000. AID 743287;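 active = lowest replicate activation of at least 40%, so every replicate reaches that level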;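 note: 0% = median of neutral control wells and 100% = median of IBMX positive control wells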
* hit, by the source's call.

CCOC(=O)c1cc([N+](=O)[O-])sc1NC(=O)c1ccc(S(=O)(=O)N2CC3(C)CC2CC(C)(C)C3)cc1 (stereo not given) was read as DENV2 CPE 30.1*, rRNA inh HTS 0.9, ERAP1 HTS inh -0.4, PGC1a acetyl inh -5.8 and CaV13 FRET inh -3.4.
For COc1ccc(NC(=O)COC(=O)CCCOc2ccc(Cl)cc2Cl)cc1Cl the results were DENV2 CPE 0.0, rRNA inh HTS -21.7*, ERAP1 HTS inh -3.8, CaV13 FRET inh 5.6 and GSIS activator 3.7.
`C[C@H](CO)N1C[C@H](C)[C@H](CN(C)Cc2ccc(C(=O)O)cc2)Oc2c(NC(=O)NC3CCCCC3)cccc2C1=O` gave DENV2 CPE 9.4, rRNA inh HTS 4.6, ERAP1 HTS inh 4.5, PGC1a acetyl inh 6.7 and GSIS activator 10.2.
OCC1OC(Oc2c(Br)cc(Br)cc2Br)C(O)C(O)C1O (stereo not given) was read as DENV2 CPE -4.8, rRNA inh HTS -48.0, ERAP1 HTS inh 0.6, PGC1a acetyl inh 62.8*, CaV13 FRET inh -8.3 and GSIS activator -14.6.
For N#CN=CN1CC=C(c2ccc(Cl)cc2)CC1 the results were DENV2 CPE -8.6, rRNA inh HTS 7.9, ERAP1 HTS inh -3.7, CaV13 FRET inh -3.1 and GSIS activator 66.6*.
For O=C(COC(=O)c1ccc2ncsc2c1)NCc1ccc(Cl)cc1 the results were DENV2 CPE 0.0, rRNA inh HTS -2.4, ERAP1 HTS inh 7.7, PGC1a acetyl inh -6.2, CaV13 FRET inh -1.9 and GSIS activator 16.7.
Cc1nc(Sc2ccc(Br)cc2)c(C#N)c(C)c1[N+](=O)[O-] was read as DENV2 CPE -9.5, rRNA inh HTS 1.3, ERAP1 HTS inh 2.0, CaV13 FRET inh -4.6 and GSIS activator 16.7.
O=C(CN1CCOCC1)NCC[C@H]1CC[C@H](NC(=O)Cc2ccccn2)[C@@H](CO)O1 was read as DENV2 CPE 24.4*, rRNA inh HTS 1.1, ERAP1 HTS inh 1.8, PGC1a acetyl inh 10.3 and GSIS activator -2.0.
`O=c1oc2c(O)cccc2cc1-c1nc2ccccc2[nH]1` gave DENV2 CPE -3.2, rRNA inh HTS 15.2, ERAP1 HTS inh 0.1, CaV13 FRET inh 33.7* and GSIS activator 6.0.
`COc1ccccc1C#Cc1ccc2c(c1)O[C@H](CN(C)Cc1ccccc1)[C@@H](C)CN([C@H](C)CO)S2(=O)=O` gave DENV2 CPE inconclusive, rRNA inh HTS 4.6, ERAP1 HTS inh 0.6, PGC1a acetyl inh -3.6 and GSIS activator -15.1.
Screening CC(=O)N1CCc2c(sc(NC(=O)C3CC3)c2-c2nc3ccccc3s2)C1 returned DENV2 CPE inconclusive, rRNA inh HTS -3.7, ERAP1 HTS inh -6.4, PGC1a acetyl inh 1.2, CaV13 FRET inh -9.2 and GSIS activator -2.1.
`CNC[C@H]1OCCCC[C@@H](C)Oc2ccc(NS(=O)(=O)c3cn(C)cn3)cc2C(=O)N([C@H](C)CO)C[C@H]1C` gave DENV2 CPE 5.2, rRNA inh HTS -0.1, PGC1a acetyl inh 5.0 and GSIS activator 34.7.
`O=C(Oc1ccc(/C=N/NC(=O)c2ccccn2)cc1)c1ccc(Br)cc1` gave DENV2 CPE 14.3, ERAP1 HTS inh -4.7 and CaV13 FRET inh -5.8.
`C=CCN1Cc2ccccc2C[C@@]2(COC(c3ccc(OCCCO)cc3)=N2)C1=O` gave DENV2 CPE 23.7*, ERAP1 HTS inh 0.4 and PGC1a acetyl inh 2.4.
`N#CCCN1CCN(C(=S)c2ccc(-c3ccc(Cl)cc3)o2)CC1` gave rRNA inh HTS -28.4*, ERAP1 HTS inh 3.5, PGC1a acetyl inh -0.1 and GSIS activator -4.1.
For O=C(NNc1nc2cc3c(cc2s1)OCCO3)c1ccccc1 the results were DENV2 CPE inconclusive, rRNA inh HTS -27.4*, ERAP1 HTS inh -0.2, CaV13 FRET inh -4.6 and GSIS activator 7.8.
`Cc1ccc(NS(=O)(=O)c2ccc(C(=O)N3CCN(c4ncccn4)CC3)cc2)cc1` gave DENV2 CPE -9.6, rRNA inh HTS -27.8, ERAP1 HTS inh -0.3, PGC1a acetyl inh -1.7, CaV13 FRET inh 15.0 and GSIS activator -55.7.
For CCNC(=O)c1cc2c(=O)n3cccc(C)c3nc2n(Cc2ccc(C)cc2)c1=N the results were PGC1a acetyl inh -3.5 and CaV13 FRET inh 55.1*.
